Assay results published in PubChem BioAssay (EPA / NIEHS).
Values joined by “and” are separate entries in the source; they are usually repeats but may differ in a detail not shown here. Identical values can stand only once. Results filed as inconclusive are left out. Where a structure was tested more than once in an assay, its records may differ in their call. Active and inactive are the calls of the source. Rule for the calls, unless noted: active = hit-call score of the fitted dose curve at least 0.9, where 1 is the maximum; inconclusive = response in the unintended direction; inactive = score below 0.9.

Assays:
[1] = ATG_M_06_XSP2: Attagene TRANS-FACTORIAL Multi-Species (XSP2) HepG2 Assay for M06 Transcription Factor (Internal Marker) (AID 2283811);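 note: internal background marker reporter mRNA measured by RT-PCR and capillary electrophoresis; hits are increases in signal above the DMSO baseline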
Summary of the method: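 Readout: fluorescent reporter-mRNA peaks by capillary electrophoresis after RT-PCR and HpaI digest, scored upward relative to DMSO. Transfected HepG2, 24 h chemical exposure, with 3 nM 6-alpha-fluorotestosterone and 1.5 nM norgestrel added.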

[2] = system: turtle Estrogen Receptor (ERa), gene 101933533; experiment: ATG_trERa_XSP2: Attagene TRANS-FACTORIAL Multi-Species (XSP2) HepG2 Assay for turtle Estrogen Receptor (ERa) (AID 2283812);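 note: actives raise reporter signal above DMSO so AC50 reflects agonist activity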
Summary of the method: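 Readout is reporter mRNA quantified by RT-PCR with capillary electrophoresis after 24 h compound exposure, increase relative to DMSO. Uses transiently transfected human HepG2 liver cells carrying a chimeric turtle ERa-Gal4 receptor driving GAL4-UAS reporters.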

[3] = molecular target: zebrafish Estrogen Receptor (ER1), esr1 (gene 259252) (UniProt P57717); experiment: ATG_zfER1_XSP2: Attagene TRANS-FACTORIAL Multi-Species (XSP2) HepG2 Assay for zebrafish Estrogen Receptor (ER1) (AID 2283816)
zebrafish Estrogen Receptor (ER1), esr1 (gene 259252), sequence (P57717 whole entry, looked up, the tested form may be a part): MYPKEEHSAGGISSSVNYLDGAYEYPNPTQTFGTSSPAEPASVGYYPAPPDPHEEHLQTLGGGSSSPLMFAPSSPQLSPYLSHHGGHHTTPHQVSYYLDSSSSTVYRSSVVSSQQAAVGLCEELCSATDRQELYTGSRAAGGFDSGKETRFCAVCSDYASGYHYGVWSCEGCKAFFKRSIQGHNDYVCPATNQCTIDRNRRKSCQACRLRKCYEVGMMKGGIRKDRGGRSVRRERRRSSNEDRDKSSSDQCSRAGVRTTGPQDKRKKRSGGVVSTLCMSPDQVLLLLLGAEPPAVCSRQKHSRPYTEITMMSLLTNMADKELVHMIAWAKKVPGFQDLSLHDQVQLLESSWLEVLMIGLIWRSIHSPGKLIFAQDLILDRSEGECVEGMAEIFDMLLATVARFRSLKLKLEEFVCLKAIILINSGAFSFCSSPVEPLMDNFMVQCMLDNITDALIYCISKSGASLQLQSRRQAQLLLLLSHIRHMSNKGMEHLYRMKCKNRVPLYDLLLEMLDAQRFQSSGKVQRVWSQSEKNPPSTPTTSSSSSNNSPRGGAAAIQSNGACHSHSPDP
Summary of the method: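 After 24 h compound exposure, RNA from transfected HepG2 cells was reverse-transcribed and reporter transcripts resolved by capillary electrophoresis. The TRANS format reads exogenous zebrafish ER1-Gal4 chimera activity on GAL4-UAS elements; gain of signal against DMSO.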

[4] = molecular target: chicken Estrogen Receptor (ERa), ESR1 (gene 396099) (UniProt P06212); experiment: ATG_chERa_XSP2: Attagene TRANS-FACTORIAL Multi-Species (XSP2) HepG2 Assay for chicken Estrogen Receptor (ERa) (AID 2283817);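 note: actives raise reporter signal above DMSO so AC50 reflects ER activation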
chicken Estrogen Receptor (ERa), ESR1 (gene 396099), sequence (P06212 whole entry, looked up, the tested form may be a part): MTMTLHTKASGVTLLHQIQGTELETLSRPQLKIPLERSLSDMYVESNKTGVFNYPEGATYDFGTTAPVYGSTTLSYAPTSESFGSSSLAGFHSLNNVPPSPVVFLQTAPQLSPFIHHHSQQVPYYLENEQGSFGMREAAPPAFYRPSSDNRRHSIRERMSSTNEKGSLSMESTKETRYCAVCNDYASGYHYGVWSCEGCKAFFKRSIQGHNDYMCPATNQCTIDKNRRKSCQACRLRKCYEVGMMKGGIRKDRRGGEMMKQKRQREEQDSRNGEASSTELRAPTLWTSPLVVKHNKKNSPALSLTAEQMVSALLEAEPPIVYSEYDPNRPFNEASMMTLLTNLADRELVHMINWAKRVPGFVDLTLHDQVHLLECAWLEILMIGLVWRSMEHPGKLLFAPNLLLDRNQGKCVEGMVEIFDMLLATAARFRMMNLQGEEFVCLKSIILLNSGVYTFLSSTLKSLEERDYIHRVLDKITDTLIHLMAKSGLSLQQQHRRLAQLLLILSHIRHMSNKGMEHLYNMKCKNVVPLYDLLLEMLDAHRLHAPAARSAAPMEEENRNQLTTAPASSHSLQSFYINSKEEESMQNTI
Summary of the method: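 Readout: fluorescent reporter-transcript fragments resolved by capillary electrophoresis after RT-PCR and HpaI cut. Chicken ERa-Gal4 fusion in transiently transfected HepG2, dosed for 24 h; activity taken as increase over DMSO baseline.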

[5] = system: chicken Androgen Receptor (AR), gene 422165; experiment: ATG_chAR_XSP2: Attagene TRANS-FACTORIAL Multi-Species (XSP2) HepG2 Assay for chicken Androgen Receptor (AR) (AID 2283819);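 note: hits raise reporter mRNA above DMSO so potency is for activation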
Summary of the method: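 Readout is reporter mRNA induction via RT-PCR/capillary electrophoresis after 24 h chemical exposure, positive direction relative to DMSO. Transiently transfected HepG2 express chimeric chicken AR–GAL4; AR stimulated by 3 nM 6-alpha-fluorotestosterone and 1.5 nM norgestrel.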

[6] = system: frog Estrogen Receptor (ER), gene 398734; experiment: ATG_frER1_XSP2: Attagene TRANS-FACTORIAL Multi-Species (XSP2) HepG2 Assay for frog Estrogen Receptor (ER) (AID 2283821);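 note: hits raise reporter mRNA above DMSO baseline so potency means agonist or activator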
Summary of the method: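 Reporter mRNA induction, detected as fluorescence after RT-PCR and capillary electrophoresis, is the endpoint; activity is fitted upward against DMSO. Cells are human liver HepG2 carrying transfected NR-Gal4 chimeras with GAL4-UAS-driven reporters, harvested 24 h post-dosing.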

[7] = system: zebrafish Estrogen Receptor (ER2b), gene 317733; experiment: ATG_zfER2b_XSP2: Attagene TRANS-FACTORIAL Multi-Species (XSP2) HepG2 Assay for zebrafish Estrogen Receptor (ER2b) (AID 2283823);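 note: fitted upward as reporter gain over DMSO so potency reflects activation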
Summary of the method: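 Cells used were HepG2, transiently transfected with chimeric nuclear receptor-Gal4 reporter units. After 24 h of chemical treatment, reporter transcripts were amplified by RT-PCR, labelled and sized by capillary electrophoresis, with induction analysed relative to DMSO.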

[8] = system: zebrafish Androgen Receptor (AR), gene 100005148; experiment: ATG_zfAR_XSP2: Attagene TRANS-FACTORIAL Multi-Species (XSP2) HepG2 Assay for zebrafish Androgen Receptor (AR) (AID 2283825);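 note: hits raise reporter mRNA above DMSO so AC50 reflects agonist-type gain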
Summary of the method: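 After 24 h compound exposure in medium with 3 nM 6-alpha-fluorotestosterone plus 1.5 nM norgestrel, HepG2 cells carrying zebrafish AR–GAL4 reporter constructs were assessed for reporter mRNA gain by RT-PCR and capillary electrophoresis.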

[9] = molecular target: Estrogen receptor (Homo sapiens) (UniProt P03372); experiment: ATG_hERa_XSP2: Attagene TRANS-FACTORIAL Multi-Species (XSP2) HepG2 Assay for human Estrogen Receptor (ERa) (AID 2283827)
Estrogen receptor (Homo sapiens), sequence (P03372 whole entry, looked up, the tested form may be a part): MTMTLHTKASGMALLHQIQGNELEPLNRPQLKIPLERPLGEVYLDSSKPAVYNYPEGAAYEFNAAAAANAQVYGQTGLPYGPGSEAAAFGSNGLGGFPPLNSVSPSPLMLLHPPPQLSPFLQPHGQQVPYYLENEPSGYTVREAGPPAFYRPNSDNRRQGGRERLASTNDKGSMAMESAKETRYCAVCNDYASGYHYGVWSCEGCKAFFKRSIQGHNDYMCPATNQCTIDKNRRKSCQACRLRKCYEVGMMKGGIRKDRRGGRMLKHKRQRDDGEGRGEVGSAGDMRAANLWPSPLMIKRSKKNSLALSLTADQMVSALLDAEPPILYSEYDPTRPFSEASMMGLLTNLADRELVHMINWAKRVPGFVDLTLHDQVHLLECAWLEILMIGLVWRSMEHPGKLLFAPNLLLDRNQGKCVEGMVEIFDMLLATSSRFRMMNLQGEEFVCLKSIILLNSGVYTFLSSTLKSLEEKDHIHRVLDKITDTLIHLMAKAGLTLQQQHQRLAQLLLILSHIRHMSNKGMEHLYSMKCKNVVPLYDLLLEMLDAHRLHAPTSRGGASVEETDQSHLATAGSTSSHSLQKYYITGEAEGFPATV
Summary of the method: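 Trans-activation of exogenous human ERa-Gal4 chimera read in HepG2 as reporter transcript after 24 h exposure; medium included 3 nM 6-alpha-fluorotestosterone and 1.5 nM norgestrel. Quantified by RT-PCR with capillary electrophoresis, positive-direction fitting against DMSO.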

[10] = system: frog Estrogen Receptor (ER2), gene 100174814; experiment: ATG_frER2_XSP2: Attagene TRANS-FACTORIAL Multi-Species (XSP2) HepG2 Assay for frog Estrogen Receptor (ER2) (AID 2283828)
Summary of the method: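 Cells were transfected with reporter constructs under GAL4-UAS control, dosed with chemicals for 24 h, then lysed for RNA; the frog ER2-driven reporter mRNA was quantified by capillary electrophoresis of labeled PCR fragments, with activity fitted upward from DMSO.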

[11] = molecular target: Peroxisome proliferator-activated receptor gamma (Homo sapiens) (UniProt P37231); experiment: ATG_hPPARg_XSP2: Attagene TRANS-FACTORIAL Multi-Species (XSP2) HepG2 Assay for human Peroxisome Proliferator-activated Receptor gamma (PPARg) (AID 2283829);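 note: actives raise reporter mRNA above DMSO so AC50 reflects PPARg activation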
Peroxisome proliferator-activated receptor gamma (Homo sapiens), sequence (P37231 whole entry, looked up, the tested form may be a part): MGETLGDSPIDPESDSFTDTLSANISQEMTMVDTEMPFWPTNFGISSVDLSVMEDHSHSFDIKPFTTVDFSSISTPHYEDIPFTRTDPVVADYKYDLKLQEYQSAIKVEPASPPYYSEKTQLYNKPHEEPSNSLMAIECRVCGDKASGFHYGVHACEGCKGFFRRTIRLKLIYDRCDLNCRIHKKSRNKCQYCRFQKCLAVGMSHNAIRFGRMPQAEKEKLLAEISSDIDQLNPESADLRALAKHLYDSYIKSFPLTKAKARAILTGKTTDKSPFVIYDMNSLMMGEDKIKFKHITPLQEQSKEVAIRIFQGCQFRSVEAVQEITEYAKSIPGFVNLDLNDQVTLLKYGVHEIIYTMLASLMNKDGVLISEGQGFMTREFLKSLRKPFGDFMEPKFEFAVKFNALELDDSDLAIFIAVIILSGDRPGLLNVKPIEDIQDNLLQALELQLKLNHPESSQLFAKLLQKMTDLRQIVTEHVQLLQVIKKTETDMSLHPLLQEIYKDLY
Summary of the method: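 After transfecting HepG2 with GAL4-UAS reporter constructs, cells are dosed for 24 h; total RNA is reverse-transcribed, PCR-amplified, FAM-labeled, HpaI-digested and resolved by capillary electrophoresis. Activity is measured as mRNA induction relative to DMSO.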

[12] = molecular target: mouse Peroxisome Proliferator-activated Receptor gamma (PPARg), Pparg (gene 19016) (UniProt P37238); experiment: ATG_mPPARg_XSP2: Attagene TRANS-FACTORIAL Multi-Species (XSP2) HepG2 Assay for mouse Peroxisome Proliferator-activated Receptor gamma (PPARg) (AID 2283830);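 note: hits are gains in reporter mRNA above DMSO so AC50 marks activation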
mouse Peroxisome Proliferator-activated Receptor gamma (PPARg), Pparg (gene 19016), sequence (P37238 whole entry, looked up, the tested form may be a part): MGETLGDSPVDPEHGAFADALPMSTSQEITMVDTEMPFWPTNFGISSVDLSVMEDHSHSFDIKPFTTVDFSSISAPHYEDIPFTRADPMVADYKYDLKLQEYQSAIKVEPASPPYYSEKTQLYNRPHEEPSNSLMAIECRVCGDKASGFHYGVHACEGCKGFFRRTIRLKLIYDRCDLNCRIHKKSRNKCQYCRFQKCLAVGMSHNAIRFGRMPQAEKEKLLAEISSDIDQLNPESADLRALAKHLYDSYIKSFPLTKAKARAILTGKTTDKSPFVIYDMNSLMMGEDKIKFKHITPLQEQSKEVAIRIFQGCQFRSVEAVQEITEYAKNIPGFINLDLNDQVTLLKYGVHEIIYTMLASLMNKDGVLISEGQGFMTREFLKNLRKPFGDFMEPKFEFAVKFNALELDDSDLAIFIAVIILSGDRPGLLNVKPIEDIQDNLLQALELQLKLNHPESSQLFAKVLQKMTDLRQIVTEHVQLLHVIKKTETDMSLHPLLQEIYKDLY
Summary of the method: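 Multiplexed TRANS reporter readout: after 24 h chemical exposure of transfected HepG2 cells (with 3 nM 6-alpha-fluorotestosterone, 1.5 nM norgestrel present), RNA reverse-transcribed, amplified, 6-FAM-labelled and resolved by capillary electrophoresis; mouse PPARg-Gal4 induction scored against DMSO.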

[13] = molecular target: Nuclear receptor subfamily 1 group I member 2 (Mus musculus) (UniProt O54915); experiment: ATG_mPXR_XSP2: Attagene TRANS-FACTORIAL Multi-Species (XSP1) HepG2 Assay for mouse Pregnane X Receptor (PXR) (AID 2283831)
Nuclear receptor subfamily 1 group I member 2 (Mus musculus), sequence (O54915 whole entry, looked up, the tested form may be a part): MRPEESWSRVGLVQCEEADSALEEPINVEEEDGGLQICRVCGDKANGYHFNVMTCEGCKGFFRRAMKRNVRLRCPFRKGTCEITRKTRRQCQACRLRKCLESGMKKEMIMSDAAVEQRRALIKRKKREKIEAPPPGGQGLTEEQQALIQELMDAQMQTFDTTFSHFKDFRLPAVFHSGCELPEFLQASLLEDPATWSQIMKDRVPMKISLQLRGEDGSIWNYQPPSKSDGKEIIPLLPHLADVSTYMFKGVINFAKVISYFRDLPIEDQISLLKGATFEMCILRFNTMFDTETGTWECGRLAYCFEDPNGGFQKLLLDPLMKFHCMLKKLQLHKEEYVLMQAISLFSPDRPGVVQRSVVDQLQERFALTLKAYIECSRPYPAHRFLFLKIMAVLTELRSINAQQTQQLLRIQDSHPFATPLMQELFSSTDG
Summary of the method: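 Reporter transcripts were quantified by RT-PCR, FAM primer extension, HpaI digestion and capillary electrophoresis after 24 h of chemical exposure in transiently transfected HepG2 cells carrying chimeric receptor-GAL4 constructs; DMSO served as baseline.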

[14] = molecular target: zebrafish Thyroid Hormone Receptor alpha (TRa), thraa (gene 30670) (UniProt Q98867); experiment: ATG_zfTRa_XSP2: Attagene TRANS-FACTORIAL Multi-Species (XSP1) HepG2 Assay for zebrafish Thyroid Hormone Receptor alpha (TRa) (AID 2283832);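 note: actives raise zebrafish TRa-Gal4 reporter transcript above DMSO baseline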
zebrafish Thyroid Hormone Receptor alpha (TRa), thraa (gene 30670), sequence (Q98867 whole entry, looked up, the tested form may be a part): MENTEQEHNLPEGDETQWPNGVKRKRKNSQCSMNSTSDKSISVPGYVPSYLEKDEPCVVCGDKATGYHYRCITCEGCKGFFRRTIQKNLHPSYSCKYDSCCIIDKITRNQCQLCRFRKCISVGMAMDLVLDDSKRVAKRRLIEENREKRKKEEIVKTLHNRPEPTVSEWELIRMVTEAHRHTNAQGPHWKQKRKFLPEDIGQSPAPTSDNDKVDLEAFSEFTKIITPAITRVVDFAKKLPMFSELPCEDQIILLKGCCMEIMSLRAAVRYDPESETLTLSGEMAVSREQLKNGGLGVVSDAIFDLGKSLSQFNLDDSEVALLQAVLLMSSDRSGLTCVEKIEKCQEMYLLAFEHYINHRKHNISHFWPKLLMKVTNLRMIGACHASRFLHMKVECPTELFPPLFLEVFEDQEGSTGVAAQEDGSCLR
Summary of the method: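 Readout is reporter mRNA induction, quantified by RT-PCR and capillary electrophoresis with fluorescent labelling, after 24 h compound exposure of transiently transfected HepG2 cells carrying NR-Gal4 chimera reporters. Activity fitted upward relative to DMSO.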

[15] = system: zebrafish Peroxisome Proliferator-activated Receptor gamma (PPARg), gene 557037; experiment: ATG_zfPPARg_XSP2: Attagene TRANS-FACTORIAL Multi-Species (XSP2) HepG2 Assay for zebrafish Peroxisome Proliferator-activated Receptor gamma (PPARg) (AID 2283833);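 note: actives increase reporter signal over DMSO so AC50 reflects activation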
Summary of the method: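 Multi-species TRANS format in HepG2, 24 h dosing; medium also contained 3 nM 6-alpha-fluorotestosterone and 1.5 nM norgestrel to stimulate androgen receptor. Zebrafish PPARg-GAL4 induced reporter mRNA was measured by RT-PCR/capillary electrophoresis.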

[16] = system: turtle Thyroid Hormone Receptor, alpha (TRa), gene 101949057; experiment: ATG_trTRa_XSP2: Attagene TRANS-FACTORIAL Multi-Species (XSP1) HepG2 Assay for turtle Thyroid Hormone Receptor, alpha (TRa) (AID 2283834);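 note: hits raise reporter mRNA over the DMSO baseline so AC50 marks activators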
Summary of the method: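 Transfection of HepG2 with multiple reporter transcription units, then chemical dosing for 24 h. Total RNA was reverse-transcribed, reporter sequences PCR-amplified and FAM-labelled, then sized by capillary electrophoresis. DMSO served as baseline.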

[17] = ATG_M_61_XSP2: Attagene TRANS-FACTORIAL Multi-Species (XSP2) HepG2 Assay for M61 Transcription Factor (Internal Marker) (AID 2283835; active = hit-call score of the fitted dose curve at least 0.9, where 1 is the maximum; inactive = score below 0.9;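 note: reporter mRNA of an internal background marker read by RT-PCR and capillary electrophoresis; active means a rise in signal above the DMSO baseline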)
Summary of the method: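 Transient MRTU transfection of human HepG2; 24 h chemical dosing with 3 nM 6-alpha-fluorotestosterone + 1.5 nM norgestrel added for AR stimulation. RNA isolated, RT, PCR, FAM-labelled, HpaI cut, CE read. Positive direction vs DMSO.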

[18] = molecular target: zebrafish Thyroid Hormone Receptor beta (TRb), thrb (gene 30607) (UniProt Q9PVE4); experiment: ATG_zfTRb_XSP2: Attagene TRANS-FACTORIAL Multi-Species (XSP1) HepG2 Assay for zebrafish Thyroid Hormone Receptor beta (TRb) (AID 2283836)
zebrafish Thyroid Hormone Receptor beta (TRb), thrb (gene 30607), sequence (Q9PVE4 whole entry, looked up): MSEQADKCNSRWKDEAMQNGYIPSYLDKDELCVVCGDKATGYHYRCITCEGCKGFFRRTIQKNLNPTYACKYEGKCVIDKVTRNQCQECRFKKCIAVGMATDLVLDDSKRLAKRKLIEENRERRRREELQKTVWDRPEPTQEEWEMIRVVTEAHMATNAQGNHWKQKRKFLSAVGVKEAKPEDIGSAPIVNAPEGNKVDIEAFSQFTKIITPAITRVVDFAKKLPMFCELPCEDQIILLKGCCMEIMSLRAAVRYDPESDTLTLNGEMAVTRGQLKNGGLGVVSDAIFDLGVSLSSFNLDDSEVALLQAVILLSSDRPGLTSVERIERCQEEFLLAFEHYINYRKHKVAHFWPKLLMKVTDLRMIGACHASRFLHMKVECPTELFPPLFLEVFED
Summary of the method: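 Reporter transcripts were measured by RT-PCR with fluorescent primer extension and capillary electrophoresis, 24 h after chemical dosing of transiently transfected HepG2 cells. Activity was scored as upward signal versus DMSO baseline.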

[19] = system: zebrafish Estrogen Receptor (ER2a), gene 317734; experiment: ATG_zfER2a_XSP2: Attagene TRANS-FACTORIAL Multi-Species (XSP2) HepG2 Assay for zebrafish Estrogen Receptor (ER2a) (AID 2283818);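 note: hits raise reporter mRNA so AC50 reflects activation of zebrafish ER2a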
Summary of the method: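 Multiplexed trans-reporter readout: RT-PCR then capillary electrophoresis of reporter transcripts after 24 h compound treatment. Human HepG2 carries transfected zebrafish ER2a-Gal4 chimera; 3 nM 6-alpha-fluorotestosterone plus 1.5 nM norgestrel present. Induction scored against DMSO.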

[20] = molecular target: Estrogen receptor beta (Homo sapiens) (UniProt Q92731); experiment: ATG_hERb_XSP2: Attagene TRANS-FACTORIAL Multi-Species (XSP2) HepG2 Assay for human Estrogen Receptor (ERb) (AID 2283813);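 note: actives raise reporter mRNA above DMSO so AC50 reflects agonist induction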
Estrogen receptor beta (Homo sapiens), sequence (Q92731 whole entry, looked up, the tested form may be a part): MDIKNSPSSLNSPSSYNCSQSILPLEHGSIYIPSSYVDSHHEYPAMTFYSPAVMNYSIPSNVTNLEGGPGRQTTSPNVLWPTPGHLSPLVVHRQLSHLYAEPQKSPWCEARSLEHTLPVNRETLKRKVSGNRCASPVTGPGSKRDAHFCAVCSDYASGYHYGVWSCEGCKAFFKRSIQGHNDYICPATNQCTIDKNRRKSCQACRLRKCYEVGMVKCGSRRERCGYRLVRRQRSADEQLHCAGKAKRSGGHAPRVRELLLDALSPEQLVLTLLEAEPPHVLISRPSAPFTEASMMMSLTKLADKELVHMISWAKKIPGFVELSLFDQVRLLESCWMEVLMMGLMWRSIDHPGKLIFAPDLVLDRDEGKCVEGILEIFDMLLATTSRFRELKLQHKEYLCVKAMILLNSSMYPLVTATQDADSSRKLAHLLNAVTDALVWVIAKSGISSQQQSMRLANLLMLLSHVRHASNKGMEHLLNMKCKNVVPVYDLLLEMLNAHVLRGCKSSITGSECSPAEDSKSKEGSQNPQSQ
Summary of the method: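 Transient TRANS reporter system in HepG2: after 24 h of chemical, RNA is reverse-transcribed, reporter cDNA amplified, FAM-labelled and sized by capillary electrophoresis. Induction of the human ERb-Gal4 reporter is measured relative to DMSO.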

Measured: AC50

O=C(OCCOCCOCCOC(=O)c1ccccc1)c1ccccc1
inactive: [1] | [2] | [3] | [4] | [5] | [6] | [7] | [8] | [9] | [10] | [11] | [12] | [14] | [15] | [16] | [17] | [18]
active: [7] 153 µM | [9] 26.7 µM | [11] 46.3 µM | [12] 58.5 µM | [13] 22.8 µM

c1ccc(B(c2ccccc2)c2ccccc2)cc1
inactive: [1] | [5] | [14] | [16] | [17] | [18]
active: [2] 4.9 µM and 7.88 µM | [3] 59.7 µM and 22 µM | [4] 5.78 µM and 3.86 µM | [19] 7.9 µM and 9.53 µM | [6] 7.06 µM and 7.56 µM | [7] 18.1 µM and 10.8 µM | [9] 7.53 µM and 3.43 µM | [10] 6.89 µM and 5.72 µM | [11] 60.6 µM and 40.8 µM | [12] 65.6 µM and 45.9 µM | [13] 1.27 µM and 4.39 µM | [15] 100 µM

C#C[C@]1(O)CC[C@H]2[C@@H]3CCc4cc(OC)ccc4[C@H]3CC[C@@]21C
active: [2] 0.21 nM and 0.082 nM | [3] 10.2 nM and 3.1 nM | [4] 0.189 nM and 0.519 nM | [19] 0.272 nM and 0.0819 nM | [6] 0.598 nM and 0.0823 nM | [7] 1.1 nM and 0.373 nM | [9] 0.111 nM and 0.0826 nM | [10] 3.94 nM and 1.23 nM
inactive: [1] | [11] | [13] | [14] | [16] | [17] | [18]

C(=C(c1ccccc1)c1ccccc1)c1ccccc1
active: [2] 39.9 nM | [4] 29.1 nM | [7] 0.165 µM | [9] 0.0461 µM | [10] 25.3 nM
not listed: [5] | [8] | [14] | [19]
inactive: all other assays above
